Laboratory results from PubChem BioAssay AID1159580 (chemical genetic matrix, 2015).
Values joined by “and” are separate entries in the source; they are usually repeats but may differ in a detail not shown here. Identical values can stand only once. Screen size: about 5,500 compounds; about 2,000 (36%) were called active. Roughly 18% stayed inconclusive and do not appear here. Rule as the data show it: active = normalized growth mostly below about 0.91 (no sharp cut-off); inconclusive = no clear call, values can overlap the other calls; inactive = mostly above about 0.92. This is one part of the list.

Assay: chemical genetic growth profiling, strain panel (AID 1159580);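 also: tested at 20 µM; growth read once vehicle control cultures reached saturation at 30 °C; 1 = growth at the plate median or of vehicle wells; lower values mean less growth of the strain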
Details: S. cerevisiae deletion strains, growth OD

Measured: normalized growth

CC(=O)Oc1cc(OC(C)=O)c2c(c1)O[C@H](c1ccc(OC(C)=O)c(OC(C)=O)c1)[C@H](OC(C)=O)C2
inactive: locus YAL013W, strain DEP1, hits give low values 1.01 | locus YAL021C, strain ccr4, hits give low values 1 | locus YAL026C, strain drs2, hits give low values 1.01 | locus YAL030W, strain snc1, hits give low values 1 | locus YBL061C, strain skt5, hits give low values 0.994 | locus YBR009C, strain hhf1, hits give low values 0.965 | locus YBR021W, strain FUR4, hits give low values 1 | locus YBR023C, strain chs3, hits give low values 0.998 | locus YBR171W, strain sec66, hits give low values 0.999 | locus YBR229C, strain ROT2, hits give low values 1.01 | locus YBR231C, strain swc5, hits give low values 1.01 | locus YBR279W, strain paf1, hits give low values 0.985 | locus YCL011C, strain gbp2, hits give low values 0.982 | locus YCL016C, strain dcc1, hits give low values 0.971 | locus YCL029C, strain bik1, hits give low values 1.02 | locus YCL061C, strain MRC1, hits give low values 0.999 | locus YCL069W, strain vba3, hits give low values 1 | locus YCR088W, strain abp1, hits give low values 1 | locus YDL005C, strain med2, hits give low values 1.01 | locus YDL035C, strain GPR1, hits give low values 1.01 | locus YDL040C, strain nat1, hits give low values 1 | locus YDL074C, strain BRE1, hits give low values 1.01 | locus YDL101C, strain DUN1, hits give low values 1.01 | locus YDL185W, strain tfp1, hits give low values 1.03 | locus YDL192W, strain arf1, hits give low values 1.02 | locus YDR001C, strain nth1, hits give low values 0.999 | locus YDR069C, strain doa4, hits give low values 1 | locus YDR101C, strain arx1, hits give low values 1.02 | locus YDR137W, strain rgp1, hits give low values 1.02 | locus YDR159W, strain sac3, hits give low values 1.02 | locus YDR162C, strain NBP2, hits give low values 1 | locus YDR195W, strain ref2 1.04 | locus YDR297W, strain sur2, hits give low values 0.996 | locus YDR318W, strain mcm21, hits give low values 1.03 | locus YDR334W, strain swr1, hits give low values 1 | locus YDR335W, strain msn5, hits give low values 1 | locus YDR388W, hits give low values 1.03 | locus YDR392W, strain spt3, hits give low values 0.964 | locus YDR502C, strain sam2, hits give low values 1.02 | locus YEL003W, strain gim4, hits give low values 1 | locus YEL037C, strain rad23, hits give low values 1 | locus YEL061C, strain CIN8 (second series), hits give low values 0.997 | locus YEL061C, strain CIN8, hits give low values 1 | locus YER015W, strain faa2, hits give low values 0.983 | locus YER016W, strain bim1, hits give low values 1 | locus YER110C, hits give low values 1.03 | locus YER111C, strain swi4, hits give low values 0.995 | locus YER155C, strain BEM2 (second series), hits give low values 1.05 | locus YER155C, strain BEM2, hits give low values 0.999 | locus YER167W, strain BCK2, hits give low values 1.02 | locus YFR010W, strain ubp6, hits give low values 0.998 | locus YGL078C, strain dbp3, hits give low values 1.02 | locus YGL086W, strain mad1, hits give low values 0.997 | locus YGL167C, strain pmr1, hits give low values 0.998 | locus YGL173C, strain kem1, hits give low values 1 | locus YGL227W, strain vid30, hits give low values 0.991 | locus YGL240W, strain doc1, hits give low values 1.04 | locus YGL248W, strain PDE1, hits give low values 1.01 | locus YGL253W, strain hxk2, hits give low values 0.984 | locus YGR078C, strain PAC10, hits give low values 1 | locus YGR135W, strain pre9, hits give low values 1.02 | locus YGR252W, strain gcn5, hits give low values 1.05 | locus YHR013C, strain ard1, hits give low values 0.999 | locus YHR027C, strain rpn1, hits give low values 0.999 | locus YHR030C, strain SLT2, hits give low values 1.01 and 0.946 | locus YHR079C, strain IRE1 (second series), hits give low values 1.03 | locus YHR079C, strain IRE1, hits give low values 0.968 | locus YHR094C, strain hxt1, hits give low values 1.02 | locus YHR129C, strain ARP1, hits give low values 1.01 | locus YHR142W, strain chs7, hits give low values 0.944 | locus YHR200W, strain rpn10, hits give low values 1.03 | locus YIL066C, strain RNR3, hits give low values 0.999 | locus YIL073C, strain SPO22, hits give low values 1.1 | locus YIL125W, strain kgd1, hits give low values 1.01 | locus YIR030C, strain dcg1, hits give low values 1.03 | locus YJL092W, strain hpr5, hits give low values 1 | locus YJL095W, strain BCK1 (second series), hits give low values 0.99 | locus YJL095W, strain BCK1, hits give low values 1 and 0.959 | locus YJL115W, strain asf1, hits give low values 1 | locus YJL129C, strain trk1, hits give low values 0.999 | locus YJL134W, strain LCB3, hits give low values 1.01 | locus YJL154C, strain vps35, hits give low values 1 | locus YJL164C, strain tpk1, hits give low values 0.984 | locus YJL166W, strain qcr8, hits give low values 1 | locus YJL168C, strain set2, hits give low values 1.03 | locus YJL187C, strain SWE1 (second series), hits give low values 1.01 | locus YJL187C, strain SWE1, hits give low values 1.01 | locus YJR043C, strain POL32, hits give low values 1.01 | locus YJR066W, strain TOR1, hits give low values 0.935 | locus YJR075W, strain HOC1, hits give low values 1.02 | locus YKL009W, strain mrt4, hits give low values 1.02 | locus YKL068W, hits give low values 1.01 | locus YKL085W, strain MDH1 (second series), hits give low values 1.01 | locus YKL085W, strain MDH1, hits give low values 1.01 | locus YKL160W, strain elf1, hits give low values 1.01 | locus YKR001C, strain vps1, hits give low values 1.02 | locus YKR026C, strain gcn3, hits give low values 0.994 | locus YKR091W, strain srl3, hits give low values 0.994 | locus YLL001W, strain dnm1, hits give low values 0.985 | locus YLL026W, hits give low values 0.999 | locus YLL041C, strain sdh2, hits give low values 1.01 | locus YLR027C, strain aat2, hits give low values 1.01 | locus YLR039C, strain RIC1, hits give low values 1.09 | locus YLR058C, strain SHM2, hits give low values 1.01 | locus YLR102C, strain apc9, hits give low values 1.02 | locus YLR113W, strain HOG1, hits give low values 0.94 | locus YLR221C, strain rsa3, hits give low values 0.964 | locus YLR258W, strain gsy2, hits give low values 0.979 | locus YLR262C, strain YPT6 (second series), hits give low values 0.997 | locus YLR262C, strain YPT6, hits give low values 1.12 | locus YLR268W, strain sec22, hits give low values 1.04 | locus YLR320W, strain mms22, hits give low values 0.984 | locus YLR330W, strain CHS5, hits give low values 1.02 | locus YLR342W, strain FKS1 (second series), hits give low values 1.01 | locus YLR342W, strain FKS1, hits give low values 1 | locus YLR357W, strain rsc2, hits give low values 1.01 | locus YLR370C, strain arc18, hits give low values 0.979 | locus YLR371W, strain rom2, hits give low values 1.03 | locus YLR384C, strain iki3, hits give low values 1 | locus YLR418C, strain cdc73, hits give low values 1.06 | locus YML016C, strain PPZ1, hits give low values 1.01 | locus YML032C, strain rad52, hits give low values 1.03 | locus YML120C, strain ndi1, hits give low values 0.981 | locus YML124C, strain tub3, hits give low values 1.02 | locus YMR058W, strain fet3, hits give low values 1.01 | locus YMR078C, strain ctf18, hits give low values 1.02 | locus YMR125W, strain sto1, hits give low values 0.995 | locus YMR129W, hits give low values 1 | locus YMR205C, strain PFK2, hits give low values 0.992 | locus YMR223W, strain ubp8, hits give low values 1.02 | locus YMR231W, strain pep5, hits give low values 1.01 | locus YMR307W, strain GAS1, hits give low values 1.01 | locus YNL067W, strain RPL9B, hits give low values 1.02 | locus YNL071W, strain lat1, hits give low values 1.01 | locus YNL183C, strain NPR1, hits give low values 0.91 | locus YNL209W, strain ssb2, hits give low values 0.996 | locus YNL233W, strain BNI4, hits give low values 1.01 | locus YNL248C, strain rpa49, hits give low values 1.03 | locus YNL250W, strain rad50, hits give low values 1.03 | locus YNL271C, strain bni1, hits give low values 1.02 | locus YNL298W, strain CLA4, hits give low values 1.03 | locus YNL307C, strain MCK1, hits give low values 1.07 | locus YNL322C, strain KRE1 (second series), hits give low values 0.997 | locus YNR049C, strain mso1, hits give low values 1 | locus YNR052C, strain pop2, hits give low values 1.03 | locus YOL012C, strain htz1 0.664 | locus YOL147C, strain pex11, hits give low values 1.02 | locus YOR001W, strain rrp6, hits give low values 1.02 | locus YOR061W, strain CKA2, hits give low values 1 | locus YOR069W, strain VPS5, hits give low values 1.01 | locus YOR070C, strain gyp1, hits give low values 0.997 | locus YOR080W, strain dia2, hits give low values 1 | locus YOR083W, strain WHI5, hits give low values 0.997 | locus YOR106W, strain vam3, hits give low values 1.01 | locus YOR136W, strain idh2, hits give low values 1.05 | locus YOR144C, strain elg1, hits give low values 1.02 | locus YOR184W, strain ser1, hits give low values 1.03 | locus YOR231W, strain MKK1, hits give low values 0.965 | locus YOR265W, strain rbl2, hits give low values 1.01 | locus YOR270C, strain vph1, hits give low values 0.943 | locus YOR290C, strain snf2, hits give low values 0.996 | locus YOR316C, strain cot1, hits give low values 1.03 | locus YPL051W, strain arl3, hits give low values 0.997 | locus YPL078C, strain atp4, hits give low values 1.01 | locus YPL106C, strain sse1, hits give low values 0.967 | locus YPL240C, strain hsp82, hits give low values 0.99 | locus YPL256C, strain CLN2, hits give low values 0.933 | locus YPR119W, strain clb2, hits give low values 1.01 | locus YPR141C, strain kar3, hits give low values 1.02 | locus YPR163C, strain tif3, hits give low values 1.05 | locus YPR167C, strain met16, hits give low values 1.04 | strain wtn01, hits give low values 1.01
